Experimental data: PubChem BioAssay AID372 (MTDP, 2006)
Among all 100,000 compounds or so, about 770 (0.77%) were called active. The full list was thinned out, with actives kept by preference. Values without a mark were called inactive. Rule as the data show it: active = inhibition above about 50%; inactive = the rest.

molecular target: Gag-Pol polyprotein (Human immunodeficiency virus type 1 group M subtype B (isolate HXB2)) (UniProt P04585); assay: RNase H inhibition, HIV 1 Gag Pol polyprotein, FRET biochemical assay, screening (AID 372); settings: HIV-1 RT RNase H, FRET RNA/DNA substrate fluorescence; at 10 µM; stronger effect = higher value

SMILES	inhibition
Nc1ccc(-c2nc3ccccc3[nH]2)c(N)c1	4%
CCOc1ccc(NC(=O)c2c(NC(=O)c3ccco3)sc3c2CCCC3)cc1	4%
CCNC(=O)c1c(O)c2ccccc2n(C)c1=O	1%
O=C(Nc1ccc(F)cc1)c1sc2cc(Cl)ccc2c1Cl	6%
O=P(CCCO)(c1ccc(Cl)cc1)c1ccc(Cl)cc1	1%
COc1cc(C=C2C(=O)N(C)C(=O)N(C)C2=O)ccc1OCCOc1ccc(C)cc1	11%
C=C(C)c1cccc(C(C)(C)NC(=O)NCc2ccccn2)c1	0%
O=C1CS/C(=N/N=C/c2ccc(-c3ccc(Br)cc3)o2)N1	14%
COc1ccc(/C=C2\SC(=S)N(c3cccc(F)c3)C2=O)cc1O	7%
CC(C)(C)N(Cc1ccccc1)C(=O)CCN1C(=O)/C(=C\c2cccs2)SC1=S	12%
COC(=O)C1CN(S(=O)(=O)c2ccccc2)CCN1S(=O)(=O)c1ccccc1 (configuration not stated)	2%
O=C1N=c2ccc(Cl)cc2=C1c1sc(=O)n(-c2ccccc2)c1O	42%
CC(NC(=O)CSc1ncc(-c2ccccc2)[nH]1)c1ccccc1 (configuration not stated)	12%
CCOc1ccc(C(=O)Nc2ccc(C(C)=O)cc2)cc1[N+](=O)[O-]	5%
COc1ccc(-n2nc3cc(C)c(NC(=O)c4ccc(-c5ccc([N+](=O)[O-])cc5OC)o4)cc3n2)cc1	54% (active)
Cc1ccccc1-c1nc2cc(NC(=O)Cc3ccc(Cl)cc3)ccc2o1	30%
COc1ccc(-c2cc(C(=O)Nc3cccc(Cl)c3)c3ccccc3n2)cc1OC	14%
CCCN1CCC(NCCc2ccc(F)cc2)CC1	1%
N#C/C(=C/c1ccc(-c2ccccc2[N+](=O)[O-])o1)C(=O)NCc1ccccc1	27%
Cc1ccccc1Nc1ncc(-c2ccc3ccccc3c2)s1	22%
COc1cccc(NC(=O)Nc2nnc(-c3ccccc3I)s2)c1	0%
CCc1c(C)sc(NC(=O)c2ccc(OC)c(OC)c2)c1C(=O)OC	16%
NC(=O)c1cnn2c1NC(c1ccco1)CC2C(F)(F)F (configuration not stated)	0%

SMILES	inhibition
O=C(O)c1ccc(-n2c(/C=C\c3ccccc3)nc3ccccc3c2=O)cc1	7%
CCOC(=O)C1=c2s/c(=C\c3ccc(O)cc3)c(=O)n2C(N)=C(C#N)C1c1ccc(O)cc1 (configuration not stated)	67% (active)
C=CCc1cccc2cc(C(=O)Nc3ccc(NC(C)=O)cc3)c(=O)oc12	10%
CCOc1ccccc1N(CC(=O)N/N=C(\C)c1cccc(Br)c1)S(C)(=O)=O	66% (active)
N#C/C(=C\c1ccc(O)c(O)c1)c1nc(-c2cccc([N+](=O)[O-])c2)cs1	60% (active)
CC(NC(=O)CSc1nnc(-c2cccc(F)c2)n1-c1ccccc1)c1ccccc1 (configuration not stated)	15%
CCn1c2ccccc2c2cc(C=Nc3ccc(C)c(F)c3)ccc21	0%
O=C(Nc1ccc(-c2ccc(Cl)cc2)cc1)C1CC1	6%
N#C/C(=C\c1cc(Br)c(O)c(Br)c1)C(=O)Nc1ccccc1Br	14%
O=C(N/N=C/c1ccc(O)c(Br)c1)c1cccc(Br)c1	0%
CCOc1ccc(N2C(=O)/C(=C/c3ccc(-c4ccccc4C(=O)O)o3)C(=O)NC2=S)cc1	15%
Cc1ccc(N(CC(=O)N/N=C/c2cccc(Cl)c2)S(=O)(=O)c2ccc(F)cc2)cc1	13%
CCOc1ccc(C(=O)Nc2cccc(NC(=O)c3ccccc3)c2)cc1[N+](=O)[O-]	0%
CCOc1ccc(NC(=S)NC(=O)/C=C/c2ccc(OC)c(OC)c2)c([N+](=O)[O-])c1	2%
CCCC1CCC(c2ccc(C(=O)CCN(C)C)cc2)CC1 (configuration not stated)	25%
COc1ccc(Cl)cc1S(=O)(=O)Oc1ccc(Cl)cc1	39%
COc1ccc(C(=O)Nc2ccc(I)cc2Cl)cc1OC	8%
O=C1C(Cl)=C(Cl)C(=O)N1c1cc(Cl)ccc1Cl	4%
CC1=C(C(=O)OC2CCCCCCC2)C(c2ccccc2)NC(=O)N1 (configuration not stated)	57% (active)
O=c1[nH]c(-c2cccc(O)c2)nc2sc3c(c12)CCCC3	22%
Cc1ccccc1NC(=O)c1c(NC(=O)c2ccco2)sc2c1CCC2	24%
Oc1c(C=Nc2cccc3nsnc23)cc(Br)c2ccccc12	5%
O=C1OC(c2sc3ccccc3c2Cl)=N/C1=C/c1ccc(F)cc1	1%

SMILES	inhibition
O=C(O)C1CCCCC1C(=O)NCc1ccccc1 (configuration not stated)	0%
COc1ccc(/C=C/C(=O)Nc2ccc(I)cc2)cc1OC	16%
O=C(O)CCCCCCCCCCN1C(=O)/C(=C/c2ccc(Br)cc2)SC1=S	25%
O=c1oc2ccccc2cc1-c1csc(-c2ccc(O)cc2)n1	43%
Cc1ccccc1OCCOc1ccccc1/C=c1\sc2nc3ccccc3n2c1=O	9%
CCOc1ccc(C(=O)Nc2ccc(-c3nc4cc(C)ccc4o3)cc2)cc1Cl	12%
O=S(=O)(Nc1nccs1)c1ccc(NC(=S)Nc2ccccc2)cc1	8%
O=C(Nc1ccc(Br)cc1)C1C2/C=C\CCCCC21 (configuration not stated)	9%
Cc1c(CCNC(=O)c2ccccc2)c2ccccc2n1Cc1ccccc1	57% (active)
O=C(CSc1n[nH]c(-c2ccncc2)n1)c1ccc(O)cc1O	15%
CCOc1ccc(N(CC(=O)NC(C)CC)S(=O)(=O)c2ccc(Br)cc2)cc1 (configuration not stated)	5%
COc1ccc(OC)c(C(=S)N2CCOCC2)c1	11%
Oc1[nH]c2ccc(Br)cc2c1N=Nc1ccccn1	2%
CCc1ccc(OCCCCCCN2CCOCC2)cc1	8%
Cc1ccc2nc(-c3ccc(NC(=S)NC(=O)c4ccccc4)cc3)sc2c1	6%
COc1ccc(-c2csc(NC3OC(=O)c4c3ccc(OC)c4OC)n2)cc1 (configuration not stated)	20%
COc1ccc(/C=C/C(=O)c2ccc(I)cc2)cc1	8%
O=C(/C=C/c1ccco1)Nc1ccc(-c2nc3cc(Cl)ccc3o2)cc1	51% (active)
Cc1cccc(C=Nn2c(-c3ccccc3)n[nH]c2=S)c1	22%
O=C(CSc1nc2ccc([N+](=O)[O-])cc2s1)c1ccc(Cl)cc1	11%
Oc1ccccc1/C=N/n1c(-c2ccccc2)n[nH]c1=S	11%
C=C(C)C(C)(C#CCN1CCOCC1)OC(C)=O (configuration not stated)	56% (active)
COc1ccc(CN(CCC(c2ccccc2OC)C2CCOC(C)(C)C2)C(C)=O)cc1 (configuration not stated)	17%

SMILES	inhibition
CCOC(=O)c1ccc(NC(=O)c2cn(-c3ccccc3)nc2-c2ccccc2)cc1	9%
O=C1NC(=S)N(c2ccccc2)C(=O)/C1=C/c1cccn1-c1ccccc1	10%
COc1ccc([N+](=O)[O-])cc1N1C(=O)C=CC1=O	4%
COc1ccc(NC(=O)c2c(NC(=O)c3ccco3)sc3c2CCC3)cc1	15%
O=C1/C(=C/c2cccs2)SC(=S)N1CCCC(=O)N(Cc1ccccc1)c1ccccc1	50% (active)
COCCNC(=O)COc1ccc(Cl)cc1Br	14%
CC(=O)c1ccc(NC(=S)Nc2ccc3nccnc3c2)cc1	10%
COc1cc(/C=C2\SC(=S)N(NC(=O)c3ccc(O)c(OC)c3)C2=O)ccc1O	34%
COC(=O)C1=C(C)N(c2ccccc2F)C(=O)/C1=C\c1ccccc1F	5%
Cc1ccccc1N1C(=O)C2C3c4ccccc4C(C)(c4ccccc43)C2C1=O (configuration not stated)	0%
Cc1ccc(SCC(=O)N2CCCC2)cc1	6%
O=C(Nc1cccc(C(F)(F)F)c1)c1cc([N+](=O)[O-])ccc1Cl	7%
COc1ccc2oc(C)c(C(O)c3ccccc3)c2c1 (configuration not stated)	0%
Cc1cc(Oc2cc(NC(=O)c3cc(-c4ccccc4)nc4ccccc34)cc([N+](=O)[O-])c2)ccc1Cl	0%
O=C(Nc1ccc2oc(-c3cccc(F)c3)nc2c1)c1sc2ccccc2c1Cl	52% (active)
COC(=O)c1ccccc1NC(=O)COc1ccc(Cl)cc1C	4%
C=CCNC(=O)Nc1ccc2nc(-c3ccccc3)c(-c3ccccc3)nc2c1	15%
CCN1C(=O)/C(=C\c2cccc(O)c2)SC1=S	28%
CC(=O)Oc1ccc2c(=O)c(-c3nc4ccccc4[nH]3)c(C)oc2c1	3%
COc1ccc(OC)c(N(CC(=O)N/N=C/c2cc(Br)ccc2OC)S(=O)(=O)c2ccccc2)c1	2%
COc1ccc2oc(=O)c(-c3csc(NC(=O)/C=C\C(=O)O)n3)cc2c1	3%
COc1ccc(C(Nc2ccccc2)P(=O)(OC(C)C)OC(C)C)cc1 (configuration not stated)	10%
Cc1ccc(-c2nc(N/N=C/c3ccccc3)c3ccccc3n2)cc1	10%
